# Sfp inh: blocks B. subtilis Sfp PPTase activity | Q9F4F7 | Biochemical Sfp PPTase activity, qHTS | Potency, µM, for inactives: largest response in the series, negative = inhibition, most hits filed as inhibitors | 310,000 compounds, 3.5% hits | AID 1490;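 note: the enzyme is Sfp with the accession as filed and its product quenches rhodamine fluorescence; 0% = enzyme reaction without inhibitor and -100% = no enzyme wells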
#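 Compounds were incubated with enzyme (final 15 nM) for 15 min at room temperature before substrate addition started the reaction. Fluorescence at 525 nm excitation, 598 nm emission was recorded immediately and after 30 minutes.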
# G9a block: blocks human histone lysine methyltransferase G9a; Q96KQ7; G9a H3K9 monomethylation, AlphaScreen, 2 h; Potency, µM (series often up to 102 µM), inactives show at the highest dose activity, negative = inhibition, hits mostly inhibitors; 350,000 compounds, 8.8% hits; AID 504332; note: % is set by controls: 0 for no effect and ±100 for the full control effect; nearly all actives have a fitted effect of over 75% in size
# Target sequence (Q96KQ7 913-1193 limits assumed): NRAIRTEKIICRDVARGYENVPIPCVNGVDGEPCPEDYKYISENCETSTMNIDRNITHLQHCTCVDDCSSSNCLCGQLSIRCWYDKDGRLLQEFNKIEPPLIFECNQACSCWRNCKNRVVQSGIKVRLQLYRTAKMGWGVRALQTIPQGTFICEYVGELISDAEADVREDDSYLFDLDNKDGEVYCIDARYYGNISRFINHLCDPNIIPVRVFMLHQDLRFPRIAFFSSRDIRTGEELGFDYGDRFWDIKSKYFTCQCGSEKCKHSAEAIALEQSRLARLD
#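 Readings reflect AlphaScreen signal from monomethyl-H3K9 antibody detection. HMT at 20 nM; substrate b-H3K9 500 nM; cofactor SAM 20 uM; 2 h RT reaction; compounds tested as titrations in qHTS with 15 min preincubation.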
# HP1b chromo inh: blocks HP1-beta chromodomain binding to methylated histone tails; P83916; AlphaScreen HP1-beta / biotin-H3K9me3 peptide binding; Potency, µM (top dose mostly 114 µM), for inactives: top-dose activity change, negative = inhibition, hits mostly inhibitors; 390,000 compounds, 0.56% hits; AID 540317; note: nearly all actives have a fitted effect of over 70% in size
# Target sequence (P83916 whole entry, looked up): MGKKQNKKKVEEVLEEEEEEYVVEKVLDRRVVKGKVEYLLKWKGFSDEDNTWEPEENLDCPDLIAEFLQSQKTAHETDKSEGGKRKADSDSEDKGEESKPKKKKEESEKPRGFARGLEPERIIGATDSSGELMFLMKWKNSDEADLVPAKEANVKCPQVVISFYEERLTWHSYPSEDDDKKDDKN
#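 HP1-beta protein (50 nM final) preincubated 30 min at room temperature with biotinylated H3(1-18)K9me3 peptide (50 nM) in PBS pH 7.4, 0.01% Tween-20, then compound added for 30 min. AlphaScreen streptavidin donor/nickel chelate acceptor beads (10 ug/mL final), 30 min dark, luminescence read.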
# JMJD2A Tudor: blocks the human JMJD2A Tudor domain; O75164; AlphaScreen JMJD2A-Tudor / H3K4me3 peptide binding; Potency, µM (top dose mostly 114 µM), without a hit: at the top dose activity change, negative = inhibition, most hits filed as inhibitors; 390,000 compounds, 4.4% hits; AID 504339; note: % is set by controls: 0 for no effect and ±100 for the full control effect; nearly all actives have a fitted effect of over 50% in size
# BAZ2B inh: blocks human BAZ2B. Q9UIF8. AlphaScreen BAZ2B-H3K14Ac peptide displacement. Potency, µM (series often up to 114 µM), without a hit: top-dose activity change, negative = inhibition, actives largely listed as inhibitors. 360,000 compounds, 4.4% hits; note: % is set by controls: 0 for no effect and ±100 for the full control effect; nearly all actives have a fitted effect of over 60% in size
#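 Multi-concentration screen (max 110 uM) measuring displacement of acetylated histone H3 peptide from BAZ2B by AlphaScreen, using 50 nM protein, 50 nM peptide and 10 ug/mL streptavidin donor plus Ni-chelate acceptor beads.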
# Starred values were filed as active, the others as inactive; ? = inconclusive; · = no result shown; ! = not active in a repeat; [ ] = dose if it differs, or a comment. An excerpt weighted towards active compounds, which were near 12% of everything screened. Calls come from the whole dose curve; as a rule, active = well fitted curve in the direction sought with a large enough effect; inconclusive = small, poorly fitted or top-dose-only effect, or another doubt; inactive = no such curve, though single readings can be large; an effect the other way counts as inactive or inconclusive. Potency is the fitted concentration of half-maximal effect.
SMILES,Sfp inh,G9a block,HP1b chromo inh,JMJD2A Tudor,BAZ2B inh
N#Cc1c(-c2ccccc2)cc(-c2ccccc2)nc1SCC(O)CS(=O)(=O)Cc1ccccc1 (centres undefined),·,4.5µM*,-17%,-25%,-14%
Cc1[nH]c2ccccc2c1NC(=O)CN1CCN(C(=O)c2ccco2)CC1,45µM*,-13%,19%,-7%,-39%
O=C(NCc1ccc2c(c1)OCO2)C1CCN(c2ccc(S(=O)(=O)N3CCCC3)cc2)CC1,11%,-12%[59 µM],8%,-19%,-1%
COc1ccc(Nc2nnc(SCC(=O)Nc3ccc4[nH]c(=O)[nH]c4c3)s2)cc1,-15%,16µM*,18%,-26%,-5%
COc1ccc(CNS(=O)(=O)c2ccc(-n3cnnn3)c(OC)c2)cc1,4%,50µM*,-13%,-1%,3%
O=S(=O)(c1cccnc1)N1CCn2cccc2C1c1ccccc1F (centres undefined),·,45µM*,-17%,-26%,?
COCCCN1C(=O)C(=O)/C(=C(/O)c2ccc(C)cc2)C1/C=C/c1ccccc1 (centres undefined),10%,45µM*,-2%,-9%,-19%
O=C(NNC(=O)c1ccc(-n2cncn2)c([N+](=O)[O-])c1)c1ccc(Cl)cc1,·,9%[0.501 µM],37%,-9%,11%
CC(C)N1CCC2(CC1)C(C#N)=C(N)NC(S)=C2C#N,-9%,1.6µM*,·,·,-10%
C#CCOCCOCCOCCNc1nc(N2CCN(C(=O)[C@H](CCCN=C(N)N)n3cc(C(N)[C@@H](C)CC)nn3)CC2)nc(N2CCN(C(=O)[C@H](CCC(=O)O)n3cc([C@@H](N)CCCCN)nn3)CC2)n1 (some centres undefined),·,·,17%,89µM*,·
CC(C)CC(=O)NNC(=S)Nc1ccc(S(N)(=O)=O)cc1,20µM*,5.6µM*,-3%,2%,-35%
CSc1ccc(CNCCCSc2ncccn2)cc1,11%,10%,20%,-18%,-9%
CCc1cc2c(=O)c(-c3nc4ccccc4[nH]3)coc2c(CN2CCCCC2)c1O,6%,?,62%,-22%,79µM*
COc1cccc(C2[C@H](C)C3(CCN2C)OCCO3)c1 (some centres undefined),3%,-10%[59 µM],30%,-5%,-4%
O=c1c2[nH]c3ccccc3c2ncn1CCN1CCNCC1,-5%,?,35%,-5%,-20%
NS(=O)(=O)c1ccc(CCNC(=O)CN2CCN(c3ccc(F)cc3)CC2)cc1,6%,1%[59 µM],35%,-7%,2%
Nc1ccc(C=C2C=Cc3ccccc32)cc1,·,·,?,35µM*,·
CC(C)C[C@@H](CN1CCCC1CN1C(=S)NC[C@@H]1Cc1ccc(O)cc1)N1C[C@H](Cc2ccccc2)N(CCc2ccccc2)C1=S (some centres undefined),·,·,28%,?,·
COc1cccc(C(=O)NC(=S)Nc2ccccc2N2CCCCC2)c1,12%,-4%,-12%,?,?
COc1ccc(C(CNC(=O)c2sccc2C)N2CCOCC2)cc1 (centres undefined),·,12%[2.33 µM],37%,1%,10%
Cc1ccc(CNC(=O)c2ccc3c(c2)nc(C)n3-c2cccc(F)c2)cc1,·,10%[59 µM],23%,-15%,-3%
CN(C(=O)CSc1nc2ccccc2o1)C1CCS(=O)(=O)C1 (centres undefined),·,-5%[2.33 µM],6%,-10%,7%
Cc1ccc(-n2c(=S)[nH]c3c(oc4ccccc43)c2=O)cc1C,-14%,79µM*,12%,0%,11%
Cc1nn(Cc2ccc(Cl)cc2)c(C)c1NC(=O)c1cc(-c2ccc3c(c2)OCO3)on1,0%,-27%,22%,-4%,-8%
O=C(O)CNC(=O)c1ccc(NS(=O)(=O)c2ccc3ccccc3c2)cc1,2%,40µM*,17%,-16%,?
SMILES,Sfp inh,G9a block,HP1b chromo inh,JMJD2A Tudor,BAZ2B inh
CN(CC(=O)O)Cc1nc2ccccc2[nH]1,89µM*,1.3µM*,32%,-71%,20µM*
CCOc1cc(/C=C(\C#N)C(=O)Nc2ccccc2C(=O)O)ccc1OC(=O)c1ccc(C)cc1,-12%,·,14%,50µM*,2%
Nn1c(SCC(=O)Nc2ccc3c(c2)OCO3)nnc1-c1ccc(Cl)cc1,-1%,-2%[59 µM],18%,-13%,1%
CCC(=O)Nc1sc2c(c1C#N)CCCCC2,0%,9%[12.7 µM],39%,-8%,-10%
CCOc1ccc2nc(NC(=O)CSc3nc(-c4ccccc4)c(C#N)c(=O)[nH]3)sc2c1,9%,?,?,50µM*,-27%
Cc1ccc(-c2ccc(/C=C3\C(=O)ON=C3c3ccccc3)o2)c([N+](=O)[O-])c1,22µM*,27%[0.501 µM],-55%,22µM*,10µM*
O=C(O)CN1C(=O)/C(=C\C(Br)=C\c2ccccc2)SC1=S,56µM*,41%[0.501 µM],?,?,45µM*
CC(C)=CC(=O)Nc1ccc(OCc2ccccc2)cc1,12%,19%[12.7 µM],40%,4%,-1%
CCCC1(C(=O)OCC)NC(c2ccc(OC)cc2OC)C2C(=O)N(c3ccccc3)C(=O)C21 (centres undefined),-15%,13%[59 µM],19%,-6%,12%
COc1ccc(C=O)c(OCc2cn(CC(=O)c3ccc(O)cc3)nn2)c1,·,·,6%,79µM*,·
Cc1ccc(NC(=O)CCC(=O)N2Cc3ccccc3Oc3ncccc32)cc1Cl,·,-17%[59 µM],5%,-24%,-7%[57.1 µM]
O=C(O)c1cc([N+](=O)[O-])c(N2CCCC2)c([N+](=O)[O-])c1,1%,8.9µM*,9%,3%,-14%
CC(CN1CCCC(C(N)=O)C1)c1ccccc1 (centres undefined),7%,-34%[12.7 µM],13%,-10%,6%
CC1CCN(C(c2ccc(N(C)C)cc2)c2nnnn2C(C)(C)C)CC1 (centres undefined),20µM*,?,?,56µM*,50µM*
COc1cc(/C=N/Nc2nc(C)cc(=O)[nH]2)cc(OC)c1O,?,28µM*,34%,-18%,-3%
Cc1cccc(-n2c(N)cc(=O)nc2SCC(=O)Nc2cc(C)on2)c1,5%,-1%,57%,-14%[11.4 µM],30%
COC(=O)C1(C)NC(c2ccco2)C2C(=O)N(c3ccc(F)cc3)C(=O)C21 (centres undefined),23%,17%,26%,-3%,-9%
Oc1ccc(Cl)cc1C=Nc1ccc(Br)cc1,-14%,7%,34%,-6%,9%
O=C(NNC(=O)c1ccccc1Br)c1ccc2nc[nH]c2c1,12%,·,-7%,?,50µM*
CCOC(=O)C1(C)C=C(Nc2cccc(OC)c2)C(=O)N1c1ccccc1 (centres undefined),21%,25%,34%,?,-19%
CCCCCCCCCC(=O)O,·,·,19%,-8%,·
O=C(c1cccc([N+](=O)[O-])c1)N1CCN(c2ccc(Cl)cc2)CC1,-5%,?,5%,-28%,?
Cc1ccc(Nc2nnc(SCC(=O)c3ccc(O)cc3O)s2)cc1,-5%,32µM*,-9%,-33%,-13%
COc1ccc(N2CCN(Cc3nc4ccsc4c(=O)[nH]3)CC2)cc1,-4%,?,7%,56µM*,?
O=C(/C=C1\NC2(CCCC2)Cc2ccccc21)C(=O)N/N=C/c1ccc(O)c(O)c1,3%,11µM*,?,10µM*,40µM*
COc1ccc(OC)c(CN2CCSCC2)c1,-1%,11µM*,?,1.8µM*,?
Cc1cc(CNC(=O)CCc2nnc(CCCc3ccccc3)o2)nn1C,16%,-3%,28%,-17%,-17%

# Assay outcomes: PubChem, National Center for Advancing Translational Sciences (NCATS)
